{"source": "PubChem BioAssay (Tox21)", "note": "Several values for one entry are separate records, joined by “and”; a condition that tells them apart may be missing. Equal values may be shown once. Results filed as inconclusive are left out. Entries that show only a call come without a potency. Some structures have more than one record in an assay (separate samples or runs), and their calls can disagree. Activity calls are given as the source filed them. Calls come from the whole dose curve; as a rule, active = well fitted cell-killing curve with a large enough effect in the repeat runs; inconclusive = weak or mixed curves, or effect the other way; inactive = flat fitted curve, though single readings scatter. Potency is the fitted concentration of half-maximal effect.", "data": [{"assay": "qHTS RealTime-Glo MT Cell Viability Assay in HEK293 cells - 32 hour (AID 1224868); note: nearly all actives have a fitted effect of over 50% in size", "details": "RealTime-Glo luminescence; series mostly up to 76.8 µM", "from_the_text": "National Center for Advancing Translational Sciences [NCATS]\nNIH Chemical Genomics Center [NCGC]\nU.S. Environmental Protection Agency [EPA]\nNational Institutes of Environmental Health Sciences [NIEHS]\nNational Toxicology Program [NTP]\nU.S. Food and Drug Administration [FDA]\nMeasure of cell viability is critical in the cell-base assay. Analysis of cell viability is necessary for the characterization of cell responses to cytotoxic drugs and environmental stress. A RealTime-Glo MT Cell Viability Assay to monitor cell viability in real time of continues cell culture during 40 hours of compound treatment was used to screen Tox21 10K library compounds in Hek293 cells. The RealTime-Glo MT Cell Viability Assay is a nonlytic, homogeneous, bioluminescent method to measure cell viability in real time using a simple, plate-based method. The assay involves adding NanoLuc luciferase and a cell-permeant prosubstrate to cells in culture. Viable cells reduce the proprietary prosubstrate to generate a substrate for NanoLuc luciferase. This substrate diffuses from cells into the surrounding culture medium, where it is rapidly used by the NanoLuc Enzyme to produce a luminescent signal. The signal correlates with the number of viable cells, making the assay well suited for cytotoxicity studies.\nTox21 Assay Protocol Summary:\nThe mixture of Hek293 cell suspension and reagents were dispensed at 600cells/6 ul/well in 1536-well tissue culture treated black solid bottom plates using a Multidrop dispenser. After the assay plates were incubated at a 37 C/5% CO2 incubator for 5 hours, 23 nL of compounds dissolved in DMSO, positive and negative controls was transferred to the assay plate by a pintool work station. The plates were incubated at 37 C for 40 hours. The luminescence intensity were measured at 0h, 8h, 16h, 24h, 32h and 40h time points using ViewLux plate reader during compound treatment.", "values": [{"compound": "O=C1OC2(c3cc(Br)c(O)c(Br)c3Oc3c2cc(Br)c(O)c3Br)c2c(Cl)c(Cl)c(Cl)c(Cl)c21", "Potency": "inactive"}, {"compound": "Cc1cccc(N(C)C(=S)Oc2ccc3ccccc3c2)c1", "Potency": "inactive"}, {"compound": "c1ccc2c(c1)Oc1ccccc1S2", "Potency": "inactive"}, {"compound": "CCCCNS(=O)(=O)c1ccccc1", "Potency": "inactive and 4.36 µM (active)"}, {"compound": "O=C(Nc1ccc(Cl)cc1)Nc1ccc(Cl)c(Cl)c1", "Potency": "4.34 µM (active) and 4.36 µM (active) and 3.38 µM (active)"}, {"compound": "CC1=CCC(C(C)(C)O)CC1", "note": "(stereo not given)", "Potency": "inactive"}, {"compound": "OCCO", "Potency": "inactive"}, {"compound": "O=S(=O)(O)c1ccc(O)cc1", "Potency": "inactive"}, {"compound": "Brc1cc(Oc2cc(Br)c(Br)c(Br)c2Br)c(Br)c(Br)c1Br", "Potency": "inactive"}, {"compound": "C=C(C)C1CC=C(C)CC1", "note": "(stereo not given)", "Potency": "inactive"}, {"compound": "CCCCCCCCCCCO", "Potency": "inactive"}, {"compound": "OC(CCl)CCl", "Potency": "inactive"}, {"compound": "Cc1cccc([N+](=O)[O-])c1C", "Potency": "inactive"}, {"compound": "Clc1nc(Cl)c(Cl)c(Cl)c1Cl", "Potency": "inactive"}, {"compound": "O=C(OCc1ccccc1)c1ccccc1O", "Potency": "inactive"}, {"compound": "O=CCc1ccccc1", "Potency": "inactive"}, {"compound": "OC[C@H]1O[C@@H]2O[C@H]3[C@H](O)[C@@H](O)[C@@H](O[C@H]4[C@H](O)[C@@H](O)[C@@H](O[C@H]5[C@H](O)[C@@H](O)[C@@H](O[C@H]6[C@H](O)[C@@H](O)[C@@H](O[C@H]7[C@H](O)[C@@H](O)[C@@H](O[C@H]8[C@H](O)[C@@H](O)[C@@H](O[C@H]1[C@H](O)[C@H]2O)O[C@@H]8CO)O[C@@H]7CO)O[C@@H]6CO)O[C@@H]5CO)O[C@@H]4CO)O[C@@H]3CO", "Potency": "inactive"}, {"compound": "Cc1c(C(N)=O)cc([N+](=O)[O-])cc1[N+](=O)[O-]", "Potency": "inactive"}, {"compound": "O=C(Nc1ccc([N+](=O)[O-])cc1Cl)c1cc(Cl)ccc1O", "Potency": "3.47 µM (active) and 928 nM (active)"}, {"compound": "CCC(C)c1ccccc1O", "note": "(stereo not given)", "Potency": "inactive"}, {"compound": "COC(=O)CCC(=O)OC", "Potency": "inactive"}, {"compound": "Cc1cc2nc3c(=O)[nH]c(=O)nc-3n(C[C@H](O)[C@H](O)[C@H](O)CO)c2cc1C", "Potency": "inactive"}, {"compound": "Nc1ccc(S(=O)(=O)Nc2cnc3ccccc3n2)cc1", "Potency": "inactive"}, {"compound": "C[Si](C)(C)O[Si](C)(C)C", "Potency": "inactive"}, {"compound": "S=C(NC1CCCCC1)NC1CCCCC1", "Potency": "15.2 µM (active) and 21.9 µM (active)"}, {"compound": "Nc1ccccc1N", "Potency": "inactive"}, {"compound": "c1ccncc1", "Potency": "inactive"}, {"compound": "O=C=Nc1ccc(Cc2ccc(N=C=O)cc2)cc1", "Potency": "inactive"}, {"compound": "C[C@]12CC[C@H]3[C@@H](CCC4=CC(=O)CC[C@@]43C)[C@@H]1CC[C@@H]2C(=O)CO", "Potency": "24.5 µM (active)"}, {"compound": "CCCC(=O)O", "Potency": "inactive"}, {"compound": "CC(=O)c1ccccn1", "Potency": "inactive"}, {"compound": "Cc1ccc2c(n1)Oc1ccc(C(C)C(=O)OCC(=O)N(C)C)cc1C2", "note": "(stereo not given)", "Potency": "inactive"}, {"compound": "CC(C)CC(C)(O)C#CC(C)(O)CC(C)C", "note": "(stereo not given)", "Potency": "inactive"}, {"compound": "C/C=C/C(=O)O", "Potency": "inactive"}, {"compound": "CC(CCC(=O)O)(c1ccc(O)cc1)c1ccc(O)cc1", "Potency": "inactive"}, {"compound": "Cc1ccc(C(=O)c2cc(O)c(O)c([N+](=O)[O-])c2)cc1", "Potency": "inactive"}, {"compound": "Nc1ccc(Nc2ccccc2)cc1", "Potency": "48.5 µM (active)"}, {"compound": "c1ccc(Nc2ccccc2)cc1", "Potency": "19.5 µM (active) and inactive"}, {"compound": "CCCCC(CC)COC(=O)c1ccc(N(C)C)cc1", "note": "(stereo not given)", "Potency": "inactive"}, {"compound": "Cc1c(OCC(F)(F)F)ccnc1CS(=O)c1nc2ccccc2[nH]1", "note": "(stereo not given)", "Potency": "19.5 µM (active) and 10.7 µM (active)"}]}]}
